Experimental findings from the supplement of paper PMC4954754 are described below.

± gives the uncertainty stated by the source.

The assay deals with HEK293T-Rex ERSE-FLuc. As to the kind of experiment: ERSE-FLuc reporter activation, triplicate confirmation, relative to 500 nM thapsigargin (% of thapsigargin); higher = stronger ATF6/ERSE reporter activation. To be noted: 6.8 µM; 18 h; screen: confirmation. The protocol:
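HEK293T-Rex cells stably expressing the ERSE-firefly luciferase (BiP promoter, ATF6-preferring) or XBP1-splicing Renilla luciferase (IRE1/XBP1s) reporter, 1536-well plates, compound at 6.8 µM for 18 hr at 37 °C; luminescence read […] and expressed as % activation = 100*(compound - median DMSO)/(median 500 nM thapsigargin - median DMSO). Primary screen was single-pass; confirmation screen in triplicate (mean ± SD).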
`O=C(N/N=C/c1ccc(O)c(O)c1)c1cccc(Cl)c1`: the ERSE-FLuc reporter activation was 32.8 ± 3.2.

Regarding `C(=N/Nc1nnc2c(n1)[nH]c1ccccc12)/c1c[nH]c2ccccc12`, the ERSE-FLuc reporter activation is 29.6 ± 8.

In the case of `COc1cccc(/C=N/NC(=O)c2n[nH]c3c2CCCC3)c1`, the ERSE-FLuc reporter activation stood at 31.5 ± 1.1.

The molecule `Nc1ccccc1NC(=O)c1ccc(C(=O)Nc2ccccc2N)cc1` registered an ERSE-FLuc reporter activation of 25.1 ± 3.8.

Take `Cc1ccc2nc(/C(C#N)=C/c3ccc(O)c(O)c3)[nH]c2c1`: the ERSE-FLuc reporter activation is 38.9 ± 2.7.

Turning to `O=C(NCCc1ccccc1)c1cc(-c2cccs2)on1`, the ERSE-FLuc reporter activation was found to be 34.5 ± 3.6.

The molecule `Cc1nn(-c2ccc(F)cc2)c2ncc(C(=O)NCc3ccco3)c(Cl)c12` had an ERSE-FLuc reporter activation of 54.5 ± 3.9.

`CCOc1ccc(/C=C(\C#N)c2[nH]nc(N)c2C#N)cc1OCC` returned an ERSE-FLuc reporter activation of 26.7 ± 5.5.

Consider `O=C(Nc1ccccc1O)c1cc2ccccc2o1`, for which the ERSE-FLuc reporter activation amounted to 33 ± 7.3.

`CCOc1cccc(C(=O)Nc2ccc(-c3nc4ccc(C(=O)c5ccccc5)cc4[nH]3)cc2)c1` registered an ERSE-FLuc reporter activation of 28.6 ± 4.7.

As for `COc1ccc(-c2csc(N(CC3CCCO3)C(=O)CCl)n2)cc1` (stereo not given), the ERSE-FLuc reporter activation amounted to 25.3 ± 4.3.

In turn, `Cc1ccc(O)c(NC(=O)c2cc(-c3cccnc3)on2)c1` came in with an ERSE-FLuc reporter activation of 70 ± 3.2.

Molecule `Cc1ccc(C(=O)Nc2ccccc2N)cc1` came in with an ERSE-FLuc reporter activation of 56.8 ± 4.5.

The molecule `COc1ccc(/C=C/c2ccc3cccc(OC(C)=O)c3n2)cc1OC(C)=O` registered an ERSE-FLuc reporter activation of 39.7 ± 5.5.

For `COc1ccc(/C=N/NC(=O)c2cccc(F)c2)cc1Br`, the ERSE-FLuc reporter activation was found to be 35.4 ± 1.5.

`O=[N+]([O-])c1ccc(N/N=C/c2ccccc2O)cc1` registered an ERSE-FLuc reporter activation of 20.7 ± 2.3.

In turn, `CCOc1cc(/C=C2/NC(=O)N(Cc3ccc(F)cc3)C2=O)ccc1O` showed an ERSE-FLuc reporter activation of 32.8 ± 5.4.

`OCCNc1nc(Nc2ccc(Cl)c(Cl)c2)nc2ccccc12` gave an ERSE-FLuc reporter activation of 87.6 ± 9.4.

Take `CC1(C)Cc2ccccc2/C(=C/C(=O)C(=O)N/N=C/c2ccc(O)c(O)c2)N1`: the ERSE-FLuc reporter activation is 30.1 ± 8.7.

Molecule `N#Cc1ccc(-c2cccs2)nc1SCc1ccccn1` had an ERSE-FLuc reporter activation of 25.2 ± 6.2.

Molecule `CN(C)c1ccc(-c2nc3ccc(N)cc3[nH]2)cc1` yielded an ERSE-FLuc reporter activation of 32.7 ± 4.4.

Molecule `COc1ccc2oc(=Nc3cc(F)ccc3F)c(C(N)=O)cc2c1` registered an ERSE-FLuc reporter activation of 25.3 ± 4.6.

In the case of `O=C(N/N=C/c1ccc(Cl)cc1)c1n[nH]c2c1CCCC2`, the ERSE-FLuc reporter activation stood at 42 ± 8.6.

`Cn1c(-c2cccc(Cl)c2)cnc1NC(=O)c1ccccc1` came in with an ERSE-FLuc reporter activation of 25.6 ± 3.7.

For `O=C(Nc1ccccc1O)c1ccc(NS(=O)(=O)c2cccc3cccnc23)cc1`, the ERSE-FLuc reporter activation came to 25.6 ± 8.1.

The molecule `O=C1N/C(=C/c2ccc(O)cc2)C(=O)N1c1cccc(Cl)c1` had an ERSE-FLuc reporter activation of 68.2 ± 5.7.

In turn, `O=C(N/N=C\C(Br)=C\c1ccccc1)c1n[nH]c2c1CCCC2` gave an ERSE-FLuc reporter activation of 35 ± 4.1.

Molecule `CC(=O)Oc1ccc2cc(NC(=O)c3ccc(C)cc3)c(=O)oc2c1` returned an ERSE-FLuc reporter activation of 29.7 ± 6.

Regarding `O=c1[nH]c(/C=C2\C=Nc3ccccc32)c(O)n1-c1cccc(Cl)c1`, the ERSE-FLuc reporter activation was 58.7 ± 9.3.

`Oc1ccc(-c2cn3ccccc3n2)cc1O` came in with an ERSE-FLuc reporter activation of 40 ± 5.6.

In the case of `O=c1[nH]c(/C=C2\C=Nc3ccccc32)c(O)n1-c1ccc(Cl)cc1`, the ERSE-FLuc reporter activation was 41.4 ± 5.5.

As to `O=C(N/N=C/c1ccc(Cl)cc1Cl)c1ccc(O)c(O)c1`, the ERSE-FLuc reporter activation was determined as 25.8 ± 6.1.

Molecule `O=C(CCCCCCC(=O)Nc1ccccc1)NO` showed an ERSE-FLuc reporter activation of 59.2 ± 17.

`Cc1ccc(/C=N/NC(=O)c2cccc(F)c2)cc1` came in with an ERSE-FLuc reporter activation of 27.1 ± 7.8.

`COc1c(O)cc2oc(-c3ccc(O)c(O)c3)cc(=O)c2c1O`: the ERSE-FLuc reporter activation was 133 ± 21.

`COc1ccc(/C(C)=N/OC/C(O)=C(\C#N)c2nc3ccccc3[nH]2)cc1OC`: the ERSE-FLuc reporter activation amounted to 31.3 ± 11.

Molecule `c1ccc2cc(-c3cnnc(N4CCOCC4)n3)ccc2c1` registered an ERSE-FLuc reporter activation of 29 ± 8.7.

The molecule `Cc1ccc(NC(=S)NC(=O)C(=O)Nc2ccccc2)cc1` registered an ERSE-FLuc reporter activation of 139 ± 11.

In turn, `Oc1ccc(-c2csc3nc(-c4ccccc4)nn23)c(O)c1` came in with an ERSE-FLuc reporter activation of 33.9 ± 2.6.

The molecule `CN(C)c1ccc(/C=C(/C#N)C(=O)Nc2ccc(O)cc2)cc1` returned an ERSE-FLuc reporter activation of 33.3 ± 5.
